mHTT CaM bind = mutant huntingtin-calmodulin interaction inhibitors – biochemical, AlphaScreen, primary screen. P42858. AlphaScreen His-mHTT/GST-CaM binding, luminescence. inhibition, % at 15 µM. AID 1671202, 2021. 190,000 tested, 3.6% active;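 note: 0% = both proteins with DMSO and 100% = one protein alone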
Pf apPOL inh = Pf-apPOL inhibitors, biochemical, fluorescence | Recombinant Pf-apPOL, molecular beacon fluorescence, 1.5 h | inhibition, % at 10 µM | 210,000 tested, 0.25% active
* hit, by the source's call. Only some compounds are listed: those with a hit (about 3.6% of all), similar ones and a draw of the others. Cut-off read from the data, not from the text of the source: active = inhibition above about 50%; inactive = the rest.

Cc1cccc(CNC(=O)c2nn(C)c3c2CN(C(=O)C(C)C)CC3)c1 was read as mHTT CaM bind 41 and Pf apPOL inh 67*.
For CC1=C(C(=O)Nc2cccc(C(F)(F)F)c2)C(c2ccccc2)C2=C(CCCC2=O)N1 (configuration not stated) the results were mHTT CaM bind 36 and Pf apPOL inh -2.
Screening O=c1cc(CO)oc(C(Nc2ncccn2)c2ccc(F)cc2)c1O (configuration not stated) returned mHTT CaM bind 10 and Pf apPOL inh -4.
For C=CCNC(=O)C1CCN(c2ccc(Br)cc2)C1=O (configuration not stated) the results were mHTT CaM bind 0 and Pf apPOL inh -1.
For COc1cc(C2CC(=O)Oc3cc(O)ccc32)cc(OC)c1OC (configuration not stated) the results were mHTT CaM bind 3 and Pf apPOL inh -5.
c1ccc(C2C3=C(CCCC3)Nc3ncnn32)cc1 (configuration not stated) was read as mHTT CaM bind 7 and Pf apPOL inh 96*.
Screening COc1ccc(Br)cc1C=C1Oc2c(ccc(O)c2CN2CCN(CCO)CC2)C1=O returned mHTT CaM bind 25 and Pf apPOL inh -1.
For O=c1c([N+](=O)[O-])c(O)c2ccccc2n1-c1ccccc1 the results were mHTT CaM bind -6 and Pf apPOL inh -3.
COc1ccc(-c2nc3ccc(C)cn3c2NC(C)=O)cc1OC was read as mHTT CaM bind 8 and Pf apPOL inh 8.
`Cc1cc(C)cc(C(=O)N2CC3CC(NC(=O)c4cccnc4)C2C3)c1` (configuration not stated) gave mHTT CaM bind 3 and Pf apPOL inh -3.
CCOc1ccc(/C=C2\C(=O)Nc3ccc(Cl)cc32)cc1 was read as mHTT CaM bind 25 and Pf apPOL inh -4.
Screening Cc1cccc(C2=NC3(CCN(CC(=O)NCc4ccc(Cl)cc4)CC3)NC2=O)c1 returned mHTT CaM bind 53* and Pf apPOL inh 11.
COc1ccccc1C1CC(c2cc(Cl)ccc2O)=NN1 (configuration not stated) was read as mHTT CaM bind 47 and Pf apPOL inh -7.
`COc1cccc(CNC(=O)c2ccc3c(c2)NC(=O)C(N2CCCC2)S3)c1` (configuration not stated) gave mHTT CaM bind 13 and Pf apPOL inh -13.
`O=[N+]([O-])c1cccc2c1NC(c1ccccc1F)C1CC=CC21` (configuration not stated) gave mHTT CaM bind 75* and Pf apPOL inh -2.
For O=C(c1cccc(Cl)c1)N1CCN(c2ccccc2)CC1 the results were mHTT CaM bind 0 and Pf apPOL inh -6.
For CN(C)c1ccc(CCNC(=O)NCc2ccc(F)cc2)cc1 the results were mHTT CaM bind 10 and Pf apPOL inh -74.
CC1=NN(C(=O)c2ccc(Cl)cc2)C(O)(c2cccc([N+](=O)[O-])c2)C1 (configuration not stated) was read as mHTT CaM bind 40 and Pf apPOL inh -11.
For CC1(C)Cc2c(sc3ncn4nc(CO/N=C/c5ccccc5Cl)nc4c23)C(C)(C)N1 the results were mHTT CaM bind inactive and Pf apPOL inh -4.
COc1cccc(-c2nc(C3CCN(C(=O)c4ccccc4)CC3)no2)c1 was read as mHTT CaM bind 13 and Pf apPOL inh 0.
Cc1cc2n(c1)CCn1c(C)ccc1-2 was read as mHTT CaM bind 93* and Pf apPOL inh 42.
Screening Cc1ccc(C)c(N2CCN(Cc3ccc(-c4ccccc4[N+](=O)[O-])o3)CC2)c1 returned mHTT CaM bind 70* and Pf apPOL inh 2.
`CC/C(=C/c1ccccc1)c1cccc2[nH]c3c(OC)cccc3c12` gave mHTT CaM bind 54* and Pf apPOL inh -5.
Screening O=C1Nc2ccc(Br)cc2/C1=C/c1ccc(O)c(O)c1 returned mHTT CaM bind 96* and Pf apPOL inh 2.
For N#Cc1nc(COc2ccccc2Cl)oc1N1CCCCC1 the results were mHTT CaM bind 19 and Pf apPOL inh -5.
Screening CNc1nccc(N2CCC(CC(=O)NCCCN3CCCCC3)CC2)n1 returned mHTT CaM bind 5 and Pf apPOL inh -9.
For COc1cccc2c1OC1(C)CC2NC(=O)N1c1ccc(Cl)cc1 (configuration not stated) the results were mHTT CaM bind 0 and Pf apPOL inh 0.
`Cc1cc(C)cc(NC(=O)c2csc(-c3ccc(C)n3C)n2)c1` gave mHTT CaM bind 3 and Pf apPOL inh -9.
For COC(=O)c1cccc(C(=O)N2CCN(c3ccccc3F)CC2)n1 the results were mHTT CaM bind -2 and Pf apPOL inh -8.
COc1ccc(C2CCC3(CCC(=O)N3CCOC(=O)C(C)C)CC2)cc1 (configuration not stated) was read as mHTT CaM bind 23 and Pf apPOL inh -9.
Cc1ccc(NS(=O)(=O)c2cn(C)c3ncccc23)cc1 was read as mHTT CaM bind 67* and Pf apPOL inh 80*.
COc1cc(OC)c(C2N(c3ccc(Cl)cc3)C(=O)C3CCCN32)cc1OC (configuration not stated) was read as mHTT CaM bind 67* and Pf apPOL inh 0.
`O=S(=O)(c1ccc(-c2cc(C(F)(F)F)on2)s1)N1CCN(c2ncc(C(F)(F)F)cc2Cl)CC1` gave Pf apPOL inh -10.
`O=C(c1nn2c(c1Cl)NC(c1ccccc1)CC2C(F)(F)F)N1CCc2ccccc2C1` (configuration not stated) gave mHTT CaM bind 72* and Pf apPOL inh -3.
For COc1ccc(C(=O)N2CCCC(c3ccnc(Nc4cccc(F)c4)n3)C2)c(OC)c1 (configuration not stated) the results were mHTT CaM bind -8 and Pf apPOL inh -5.
Screening COc1ccc(C)cc1NS(=O)(=O)c1cccc2cccnc12 returned mHTT CaM bind -3 and Pf apPOL inh -1.
Screening O=C(NCc1ccc(F)cc1F)C1CCN(c2cncnc2N2CCCCC2)CC1 returned mHTT CaM bind 5 and Pf apPOL inh 3.
O=C(Cn1[nH]c2c(cnc3ccc(F)cc32)c1=O)Nc1ccc(Br)cc1 was read as mHTT CaM bind 64* and Pf apPOL inh 0.
For COc1cc(-c2nc3ccccn3c2N=Cc2cn[nH]c2-c2ccccc2)ccc1O the results were mHTT CaM bind 34 and Pf apPOL inh -9.
`COc1ccc(OC)c(Nc2nc(CC(=O)NCc3ccc4c(c3)OCO4)cs2)c1` gave mHTT CaM bind 15 and Pf apPOL inh -4.
COc1ccccc1CNC(=O)c1ccc2[nH]c3c(c2c1)CN(C(C)=O)CC3 was read as mHTT CaM bind 28 and Pf apPOL inh -2.
Screening O=C(Nc1c2c(nn1-c1ccc([N+](=O)[O-])cc1)CSC2)c1ccco1 returned mHTT CaM bind 28 and Pf apPOL inh 17.
CCOC(=O)c1ccc(NC(=O)CN2CCN(c3ccc(OC)cc3)C2=O)cc1 was read as mHTT CaM bind -7 and Pf apPOL inh -1.
OCC[n+]1c(-c2ccc(Br)cc2)csc1Nc1ccccc1 was read as mHTT CaM bind 88* and Pf apPOL inh -12.
Screening OCc1nc2ccccc2n1Cc1ccccc1 returned mHTT CaM bind 0 and Pf apPOL inh 1.
CCc1ccc(O)c(N=Cc2cc([N+](=O)[O-])cc([N+](=O)[O-])c2O)c1 was read as mHTT CaM bind 14 and Pf apPOL inh -3.
For Cc1cc(Cl)cc2c3c([nH]c12)CCC(NC(=O)CC1CC1)C3 (configuration not stated) the results were mHTT CaM bind 90* and Pf apPOL inh 1.
For COc1cc(OC)cc(N2CCN(Cc3ccccc3)C(C)C2=O)c1 (configuration not stated) the results were mHTT CaM bind 49 and Pf apPOL inh 2.

Source: PubChem (University of Kansas High Throughput Screening Laboratory)
